Among all 350,000 compounds or so, about 2,700 (0.77%) were called active. This excerpt belongs to a sample that is enriched for actives. Unmarked numbers belong to inactive results.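 Rule for the calls: active = inhibition reaching at least a set limit at 20 µM in the primary screen (cut at about 59% in these data); inactive = the rest.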
system: glucose-6-phosphate dehydrogenase-6-phosphogluconolactonase (Plasmodium falciparum 3D7); assay: inhibition of malaria parasite G6PD (PfGluPho) – biochemical, fluorescence intensity, uHTS, primary screen (AID 504690); settings: PfGluPho enzyme, NADPH resazurin-diaphorase fluorescence; at 20 µM; active compounds read high;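 note: 0% = DMSO wells with substrate and 100% = DMSO wells lacking glucose-6-phosphate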

Structure (SMILES)	inhibition
O=C(O)C1CCCCC1C(=O)N1CCN(S(=O)(=O)c2ccc(F)cc2)CC1 (configuration not stated)	-3.01%
CN1CCN(c2ccc(NC(=O)c3ccc4c(c3)OCCO4)cc2Cl)CC1	68.3% (active)
N/C(=N\OC(=O)CCn1cccc(C(F)(F)F)c1=O)c1ccc(OC(F)(F)F)cc1	-3.22%
CC(OC(=O)CCc1nc(=O)c2ccccc2n1C)C(=O)NCc1ccc2c(c1)OCO2 (configuration not stated)	5.1%
S=c1[nH]nc(-c2cc(-c3ccsc3)n[nH]2)n1-c1ccccc1	63% (active)
O/N=C(\c1ccc2c(c1)OCCO2)C1CCCCC1	-2.41%
COc1ccc(S(=O)(=O)NCc2cccnc2)cc1NC(=O)c1ccc(C)cc1	-3.1%
C=C(C)CNC(=S)N/N=C/c1ccccc1OCC(=O)O	3.17%
CC(=O)c1c(C)[nH]c(=S)c(C#N)c1-c1ccc(F)cc1	36.1%
COc1cccc(N2CCN(c3ccc4nnc(CCC(=O)N5CCN(C)CC5)n4n3)CC2)c1	6.62%
Cc1csc(=O)n1CC(=O)Nc1ccc(S(C)(=O)=O)cc1	1.5%
Cc1ccc(N(C(=O)CC2NC(=O)NC2=O)C2(C(=O)NC3CCCC3)CCCCC2)cc1 (configuration not stated)	2.93%
C=CCc1ccccc1OCC(=O)N/N=C/c1ccccc1OCC	105% (active)
COCC(C)NC(=O)CSc1nc2nn(-c3ccccc3)c(=O)c-2c2n1CCCCC2 (configuration not stated)	-8.52%
CC(=O)N1CC[n+]2c(-c3ccc([N+](=O)[O-])cc3)csc21	60.6% (active)
N#Cc1cnn2cc(CCN3CCOCC3)c(-c3ccc(F)cc3)nc12	-4.2%
O=C(CNS(=O)(=O)c1ccc(Br)s1)N1CCN(C(=O)c2ccco2)CC1	-12.2%
CC(=O)c1cccc(NC(=O)COc2ccc(S(=O)(=O)N3CCOCC3)cc2)c1	3.48%
COc1ccc(-c2nn(-c3ccccc3)cc2C(=O)Nc2nccs2)cc1OC	32.2%
CCOC(=O)C1CCN(Cc2c(C(=O)N3CCOCC3)nc3c(C)cccn23)CC1	-12.6%
COc1cc2c(cc1OC)C(C(=O)NCc1ccco1)C1c3ccccc3CCN1C2=O (configuration not stated)	0.17%
CCN1CCN(c2ccc([N+](=O)[O-])cc2C(=O)c2ccc(Cl)cc2)CC1	11.2%
Cc1ccc(C(=O)OCC(=O)Nc2ccc(Cl)cn2)cc1S(=O)(=O)N1CCOCC1	-1.58%
Cc1cccc(C(=O)Nc2nnc(S(=O)(=O)N3CCCCCC3)s2)c1	95.7% (active)

Structure (SMILES)	inhibition
Cc1ccc(-n2c(C)cc(C(=O)CSc3nnc4ccccn34)c2C)cc1	26.1%
CC(C)Oc1ccc(C(=O)NC(C)(C)CO)cc1	-5.29%
COc1ccc(CCC(=O)N2CCN(S(=O)(=O)c3ccc(OC)cc3)CC2)cc1	-10.5%
Oc1[nH]c2ccccc2c1N=Nc1c(F)c(F)c(F)c(F)c1F	0.03%
Cn1c(SCC(=O)Nc2ccc(Br)cc2F)nnc1-c1ccco1	-4.98%
O=C(Cc1ccccc1)N/N=C/c1ccc(Cl)cc1Cl	8.79%
O=C(CCN1C(=O)c2ccncc2C1=O)Nc1cc(F)ccc1F	-12.6%
Cc1ccc(C(O)P(=O)(OC(C)C)c2ccc(N(C)C)cc2)cc1 (configuration not stated)	-15%
C=CCNC(=O)c1sc(SC)cc1-c1ccc(Cl)cc1	9.14%
O=C(CN1CCN(c2ccc(F)cc2)CC1)Nc1cccc(C(F)(F)F)c1	12.7%
CCc1cccc(C)c1NS(=O)(=O)c1cc(Br)cnc1N	-9.37%
Cc1ccc(S(=O)(=O)N2C[C@@H](C)[C@]3(C2)[C@H](O)[C@H](OC(=O)NCc2ccccc2)C[C@H]2C(=O)N(c4ccccc4)C(=O)[C@H]23)cc1	24.5%
Cc1coc2c(O)cc3c(c12)OC1(N2CCCCC2)C(=O)NCCCC31 (configuration not stated)	101% (active)
COc1ccc(CCN=C2SCC(=O)N2Cc2ccccc2)cc1OC	-8.19%
O=C1OC[C@@H]2CCCN2C(=O)[C@H](CC(=O)N(CCO)Cc2ccccc2)C/C=C\CC[C@@H]1Cc1ccc(F)cc1	-6.25%
C=C1c2cccc(OC)c2O[C@H](C(=O)OCC)[C@@H]1CCCCCC	77.8% (active)
O=C(NN=Cc1ccc2c(c1)CCC2)c1ccccc1O	-13.6%
COc1ccc(NC(=O)COC(=O)CNC(=O)C2CCCCC2)cc1	-2.97%
C#CCOCCOCCOCCNc1nc(N2CCN(C(=O)CCCCCCCCCCNC(=O)Cn3cc(CCCCCN)nn3)CC2)nc(N2CCN(C(=O)CCCCCCCCCCNC(=O)[C@H](CO)n3cc(CCCSC)nn3)CC2)n1	60% (active)
Cc1ccc2nc(-c3cccc(Br)c3)cc(C(=O)Nn3cnnc3)c2c1	59.4% (active)
COc1cc(CNC2CCCC2)c(Br)cc1OCc1ccccc1	-14.8%
COc1ccc(-c2nnc(-c3ccc4ccccc4c3)o2)cc1	15.1%
CCn1c(SCC(=O)Nc2sc(C)c(C)c2C#N)nnc1C1CC1	13.8%
